The values below come from PubChem BioAssay (NCI).

This is part of a sample that, as a whole, favours compounds with a hit. Of some 83,000 tested, about 20% had one in any assay.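 Compound tested at a single concentration for 48 hours in 96-well plates; a percent growth value below 10 was scored as active.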 Values without a mark were called inactive. Activity calls are given as the source filed them.

Holding throughout (experiment): NCI-60 one-dose screen, 48 h (100 = growth as untreated, 0 = no growth, -100 = all killed)
For assay [1], the system named is NCI-H23 lung. The settings on record: 10 µM unless noted.
For assay [2], the system named is NCI-H226 lung. The settings on record: 10 µM unless noted.
Assay [3] concerns NCI-H322M lung. Conditions: 10 µM unless noted.
The test system of assay [4] is HOP-62 NSCLC. Conditions: 10 µM unless noted.
The subject of assay [5] is NCI-H460 lung. Conditions: 10 µM unless noted.
The subject of assay [6] is HOP-92 NSCLC. Conditions: 10 µM unless noted.
In assay [7] the test system is NCI-H522 lung. Conditions: 10 µM unless noted.
Assay [8] deals with A549/ATCC NSCLC. Conditions: 10 µM unless noted.
In assay [9] the test system is 786-0 renal. The settings on record: 10 µM unless noted.
Assay [10] relates to COLO 205 colon. Conditions: 10 µM unless noted.
The test system of assay [11] is DU-145 prostate. The settings on record: 10 µM unless noted.
The test system of assay [12] is K-562 leukemia. The settings on record: 10 µM unless noted.
In assay [13] the test system is MALME-3M melanoma. The settings on record: 10 µM unless noted.
Assay [14] concerns MDA-MB-231 breast. Conditions: 10 µM unless noted.
The subject of assay [15] is RXF 393 renal. Conditions: 10 µM unless noted.
The subject of assay [16] is SF-268 CNS. Conditions: 10 µM unless noted.
Assay [17] concerns SF-295 CNS. The settings on record: 10 µM unless noted.
Assay [18] deals with SF-539 CNS. Conditions: 10 µM unless noted.
In assay [19] the test system is UACC-257 melanoma. Conditions: 10 µM.
In assay [20] the test system is M14 melanoma. The settings on record: 10 µM unless noted.

With `Oc1ccc(CSc2nnc(-c3ccccc3)n2-c2ccccc2)c2cccnc12`, the growth in [1] is 18.8%; in assay [2] it was 19.8%; in assay [3] it was 18.5%; in [4], 11.1%; in assay [5], 1.36% (active); in [6], -14.4% (active). Moreover, the growth was 12.6% in assay [7]; 13% in assay [8]; 18.7% in assay [9]; 61.7% in assay [10]; 21.3% in [11]; 11.2% in assay [12]. In addition, the growth in [13] was 12.2%; in [14], 31%; in assay [15] it was -4.02% (active); in assay [16], 17.2%; in assay [17], 0.953% (active); in assay [18], 0.484% (active). The growth in assay [19] was 3.18% (active); in assay [20] it was -10.6% (active).
Turning to `CN1CCN(c2ccc(NC(=O)Nc3ccc4c(ccn4-c4cccc(C(N)=O)n4)c3)cc2C(F)(F)F)CC1`, the growth is 72.5% in assay [1]; 83.6% in assay [2]; 58.3% in assay [3]; 63.2% in assay [4]; 87.2% in assay [5]; 119% in assay [6]. Also, the growth in assay [7] is 71.6%; in assay [8] it was 51.8%; in [9], 6.16% (active); in assay [10] it was 44.4%; in [11], 77.2%; in assay [12] it was -13.8% (active). The growth was 16% in assay [13]; 74.8% in assay [14]; -12.9% (active) in [15]; 82.1% in assay [16]; -54.7% (active) in [17]; 6.11% (active) in [18]. Moreover, the growth in assay [19] is -14% (active); in assay [20], -47% (active).
In the case of `Nc1nc(N)c2c(n1)NC(c1ccc(Cl)cc1)CC(c1ccc(Nc3nc(NCCO)nc(Nc4ccc(Cl)cc4)n3)cc1)=N2` (stereo not given), the growth is 33% in assay [1]; 81.8% in assay [2]; 55.6% in assay [3]; -63.7% (active) in assay [4]; -57.2% (active) in [5]; 67.4% in assay [6]. The growth in assay [7] was 25.2%; in [8] it was 52%; in assay [9], 28%; in assay [10] it was 67.4%; in [11], 0.35% (active); in [12] it was -25.2% (active). Also, the growth was 68.9% in [13]; 53% in [14]; 43.6% in assay [15]; 51.4% in assay [16]; 47.5% in assay [17]; 83.4% in [18]. Further, the growth was 107% in [19] and 34.5% in assay [20].
Regarding `Fc1ccccc1/C=C(/C1=NCCN1)n1cnc2ccccc21`, the growth in assay [1] is 96%; in assay [2], 83.2%; in assay [3], 90%; in assay [4] it was 106%; in [5] it was 104%; in [6], 73.7%. Further, the growth in [7] was 94.3%; in assay [8], 107%; in [9] it was 99%; in assay [10] it was 123%; in [11], 97.2%; in assay [12] it was 94.1%. Moreover, the growth in [13] was 91%; in [14] it was 93.4%; in assay [15] it was 84.1%; in assay [16] it was 90.9%; in assay [17], 100%; in assay [18], 95.6%. In addition, the growth in assay [19] is 96.9%; in assay [20] it was 95.1%.
With `COc1ccc(-c2nnc(/N=C3/C(=O)Nc4ccc(Br)cc43)o2)cc1`, the growth in assay [1] is 95.5%; in assay [2], 101%; in assay [3], 93.9%; in [4] it was 106%; in [5] it was 101%; in [6], 97.1%. The growth in [7] was 98.6%; in [8], 104%; in [9], 103%; in assay [10], 105%; in [11] it was 101%; in assay [12], 93.1%. The growth in assay [13] was 98.4%; in assay [14], 108%; in assay [15], 112%; in assay [16], 99.3%; in [17], 99.2%; in [18] it was 97.9%. Also, the growth in assay [19] was 106%; in [20], 101%.
For `CCn1c2ccc(/C=N/OCCCN(C)C)cc2c2cc(/C=N/OCCCN(C)C)ccc21`, the growth in assay [1] was -5.99% (active); in assay [2], 79.7%; in assay [3], -11.6% (active); in [4], 62.5%; in assay [5], -3.59% (active); in assay [6], 30.6%. The growth in [7] is -60.5% (active); in assay [8] it was -67.8% (active); in assay [9], -42.5% (active); in [10] it was -55.6% (active); in assay [11], 17.1%; in assay [12], -17.5% (active). The growth in [13] was -88.3% (active); in assay [14], -9.87% (active); in assay [15] it was -73.3% (active); in [16] it was 79.1%; in [17], -66.5% (active); in assay [18], -80.4% (active). The growth was -67.1% (active) in assay [19] and -84.4% (active) in assay [20].
As to `C#C[C@]1(O)CC[C@H]2[C@@H]3CC=C4c5sc(Nc6ccc(OC)nc6)nc5CC[C@]4(C)[C@H]3CC[C@@]21C`, the growth in assay [1] is 63.1%; in assay [2], 47.4%; in assay [3], 85%; in assay [4], 51.7%; in assay [5], 41.5%; in assay [6] it was 60%. The growth is 36% in [7]; 55.2% in assay [8]; -27.6% (active) in assay [9]; 49.3% in assay [10]; 24.8% in [11]; 6.1% (active) in [12]. The growth in assay [13] was 55.2%; in assay [14] it was 64.8%; in assay [15], -15.7% (active); in assay [16] it was 45.9%; in assay [17], -29.7% (active); in assay [18] it was 13.9%. The growth in assay [19] was 89%; in assay [20] it was 59%.
In the case of `CCOC(=O)c1c(NCC(=O)Nc2cccc([N+](=O)[O-])c2)sc2c1CCCC2`, the growth in assay [1] is -70.8% (active); in assay [2], -58.1% (active); in [3], -29.2% (active); in assay [4] it was -48.4% (active); in assay [5] it was -51.5% (active); in [6] it was -24.7% (active). Moreover, the growth in assay [7] was -67% (active); in assay [8], -13.8% (active); in assay [9], -32% (active); in assay [10] it was -56.2% (active); in assay [11], -15.2% (active); in assay [12] it was 3.3% (active). Besides, the growth was -63.9% (active) in assay [13]; -44% (active) in [14]; -84.6% (active) in [15]; -42.2% (active) in assay [16]; -90.2% (active) in assay [17]; -55.6% (active) in assay [18]. Moreover, the growth in assay [19] was -27% (active); in [20] it was -85.2% (active).
